Test results: PubChem BioAssay (NCATS)
“And” between values parts separate entries of the source, which are not always exact repeats. Equal entries are not always repeated. Records with an inconclusive call do not appear. The source made the active and inactive calls. Unless noted, the call rests on the fitted dose curve; in most records, active means well fitted curve in the direction sought with a large enough effect; inconclusive means small, poorly fitted or top-dose-only effect, or another doubt; inactive means no such curve, though single readings can be large; an effect the other way counts as inactive or inconclusive. Non-standard residues stand in square brackets, D forms with d. Residues, ends and D or L forms follow the SMILES beside them. *: point of attachment. Sta = CC(C)C[C@H](N)[C@@H](O)CC(=O)O; Isovaleryl = CC(C)CC(=O)*

Key:
[1] = target: Voltage-gated inwardly rectifying potassium channel KCNH2 (Homo sapiens) (UniProt Q12809); test: qHTS Assay for Small Molecule Inhibitors of the Human hERG Channel Activity (AID 588834);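 further: lower thallium flux fluorescence means stronger hERG block; nearly all actives have a fitted effect of over 50% in size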; further: potency means the concentration at half of the fitted maximal effect
Procedure, shortened: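 Thallium-flux (FluxOR) read-out on FDSS: fluorescence read 10 s before and 2 min after stimulation buffer. hERG-BacMam-transduced U2OS cells, compound exposure about 10 min. AC50 by standard Hill equation.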

[2] = target: Retinoic acid receptor RXR-alpha (Homo sapiens) (UniProt P19793); test: qHTS assay for small molecule agonists of retinoid X receptor alpha signaling (AID 588544; calls by dose curve;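 further: 0% = DMSO basal wells and 100% = reference agonist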)
[3] = qHTS assay for small molecule antagonists of retinoid X receptor alpha signaling (AID 588546; active means well fitted inhibition curve with a large enough effect in the signal ratio, with a control signal flat, not every such curve was filed as active; the % refers to the signal ratio;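 further: cells stimulated with 9-cis-retinoic acid as agonist; on the % scale 0 is the no-effect control and ±100 the full control effect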); conditions: HEK293T RXRa-UAS-bla, beta-lactamase ratio, antagonist mode; measured here: W530 green channel, cytotoxicity proxy
Procedure, shortened: (§1)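 Beta-lactamase reporter inhibition, read as CCF4 fluorescence ratio (ex 405, em 460/530 nm) after 2 h at RT. HEK293T UAS-bla cells, 2500/well, were stimulated with 9-cis-RA at 500 or 100 nM final alongside test compound for 18 h at 37 C.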

[4] = target: Retinoic acid receptor RXR-alpha (Homo sapiens) (UniProt P19793); test: as above; conditions: HEK293T RXRa-UAS-bla, beta-lactamase ratio, antagonist mode
Procedure, shortened: as §1

[5] = target: Luciferin 4-monooxygenase (Photinus pyralis) (UniProt P08659); test: Biochemical firefly luciferase enzyme assay for NPC (AID 624030); further: nearly all actives have a fitted effect of over 70% in size; further: potency means the concentration at half of the fitted maximal effect
Procedure, shortened: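 Direct inhibition of firefly luciferase enzyme (10 nM final, 50 mM Tris Acetate) assessed by luminescence within 5 minutes. Percent activity scaled between DMSO and PTC124 positive control, with concentration-effect curves classified by fit quality and response.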

[6] = S16 Schwann cell viability assay (CellTiter-Glo assay) (AID 624031);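 further: cellular ATP luminescence as a viability measure; plate controls were DMSO-treated cells for no effect and cell-free wells for full effect; nearly all actives have a fitted effect of over 70% in size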
Procedure, shortened: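 Luminescent ATP read-out (CellTiter-Glo) after 24 h compound exposure of native S16 rat Schwann cells at 37 °C. Signals were normalized between cell-free wells and DMSO-treated cells, set as 0% activity.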

[7] = S16 Schwann cell PMP22 intronic element firefly luciferase assay (AID 624032); further: nearly all actives have a fitted effect of over 30% in size; further: potency means the concentration at half of the fitted maximal effect
Procedure, shortened: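 Luciferase reporter of PMP22 intronic-element expression in stably transfected S16 rat Schwann cells, read by ONE-Glo luminescence after 24 h compound exposure at 37 C. Activity scaled between DMSO (0%) and positive-control PTC124; concentration-effect curves quality-classified.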

[8] = S16 Schwann cell PMP22 intronic element beta-lactamase assay (AID 624044; calls by dose curve;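 further: 0% = DMSO and -100% = potassium clavulanate positive control; nearly all actives have a fitted effect of over 15% in size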)
Procedure, shortened: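 Beta-lactamase reporter under a PMP22 intronic regulatory element in stable S16 rat Schwann cells; 24 h compound exposure. 460 nm blue signal normalized between DMSO (0%) and potassium clavulanate, with 535 nm FRET tracking viability; curves classed by r2 and response.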

[9] = target: Thyroid hormone receptor beta (Homo sapiens) (UniProt P10828); test: qHTS assay for small molecule agonists of thyroid hormone receptor beta signaling (AID 588545; calls by dose curve)
Procedure, shortened: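 Cells (2500/well) were seeded, incubated 4 hrs at 37 C, dosed with a compound series, incubated 18 hrs, loaded with CCF4 dye for 2 hrs at RT, then read for fluorescence. Data were scaled between DMSO (0%) and 10 nM T3 (100%).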

[10] = target: Glutaminase kidney isoform, mitochondrial (Homo sapiens) (UniProt O94925); test: qHTS for Inhibitors of Glutaminase (GLS): LOPAC Validation (AID 624146);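 further: glutamate product detected by oxidase and peroxidase coupled Amplex red fluorescence gain; on the % scale 0 is the no-effect control and ±100 the full control effect; nearly all actives have a fitted effect of over 60% in size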
Procedure, shortened: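 Coupled fluorescence readout: glutamate oxidase/HRP/Amplex Red detect glutamate formed by hKGA from L-glutamine (1 mM solution added). Buffer 45 mM KH2PO4 pH 8.2, 0.02% Tween-20; reads at t0 and 30 min RT.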

[11] = qHTS of Trypanosoma Brucei Inhibitors: LOPAC Validation (AID 624147); further: 0% is about no effect
Procedure, shortened: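 Enzyme and substrate buffer are dispensed first and compound is pin-transferred. ADP at 130 uM final then starts the reaction, which runs 45 min at room temperature. Detection reagent is added for 10 min before luminescence is imaged.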

[12] = target: Glucagon-like peptide 1 receptor (Homo sapiens) (UniProt P43220); test: qHTS of GLP-1 Receptor Agonists: LOPAC Validation (AID 624148);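 further: luminescence from a luciferase reporter switched on by cAMP; 0% is about no effect; higher luminescence signal means agonism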
Procedure, shortened: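 Agonism scored as increased luciferase luminescence driven by cAMP in HEK293 clones carrying GLP-1R. Cells settled 12 hours, received compound for 4-6 hr at 37 deg C, 5% CO2, and were read after 12 min detection reagent at RT.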

[13] = HTS Assay for Allosteric Antagonists of the Human D2 Dopamine Receptor: Hit Validation in HTRF (AID 624455);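 further: stable D1 dopamine receptor cell line scored for blocking the D1 response; on the % scale 0 is the no-effect control and ±100 the full control effect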
Procedure, shortened: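 Inhibition of the D1-mediated response is measured by HTRF in cells that stably express the D1 dopamine receptor. Compounds reaching this step are hits from calcium-flux antagonism testing at EC80 dopamine in inducible Hek293 Trex D2 cells.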

[14] = target: Thyroid hormone receptor beta (Homo sapiens) (UniProt P10828); test: qHTS assay for small molecule antagonists of thyroid hormone receptor beta signaling (AID 588547; active means well fitted inhibition curve with a large enough effect in the signal ratio, with a control signal flat, not every such curve was filed as active; the % refers to the signal ratio;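 further: cells stimulated with 0.4 nM T3 agonist during compound exposure; on the % scale 0 is the no-effect control and ±100 the full control effect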); conditions: TR-UAS-bla HEK293, beta-lactamase ratio, antagonist mode, 18 h
Procedure, shortened: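 Inhibition of T3-driven (0.4nM final) beta-lactamase reporter activity was measured over 0.59 nM to 92 uM compound after 18 h at 37 C. The cells were GripTite HEK293 TR-UAS-bla in charcoal/dextran-stripped serum, with CCF4 ratio read-out and IC50 from Hill fits.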

[15] = Cytotoxicity counterscreen for NFkB agonists and antagonists (AID 624476);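 further: cells exposed to compound for 48 hours; on the % scale 0 is the no-effect control and ±100 the full control effect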
[16] = qHTS Assay for Identification of Small Molecule Agonists for NFkB Signaling Pathway. (AID 624478);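 further: compounds tested together with TNF alpha at its EC50 of 10 pM; 0% is about no effect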
Procedure, shortened: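 Activators were sought in reporter cells stimulated at the TNF alpha EC50 (10 pM final). Compound and cytokine were co-incubated 5 hours at 37 C before beta-lactamase substrate detection by dual-emission fluorescence.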

[17] = qHTS Assay for Identification of Small Molecule Antagonists for NFkB Signaling Pathway. (AID 624479; calls by dose curve)
[18] = Cell Proliferation Assay against the TMD8 Cell Line (AID 651645); conditions: TMD8 DLBCL cell line proliferation/viability; at 46.1 µM (top of the series) unless noted;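 further: cells exposed to compound for 48 h before reading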
Procedure, shortened: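 Luminescent ATP read-out (CellTiter-Glo, 15 min RT) after 48 h compound exposure of log-growing TMD8 cells at 37C; percent activity scaled between DMSO as 100% and 9.2 uM bortezomib final as 0%.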

[19] = Cell Proliferation Assay against the HBL1 Cell Line (AID 651646); conditions: HBL1 DLBCL cells; at 46.1 µM (top of the series) unless noted;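 further: cells exposed to compound for 48 h before reading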
Procedure, shortened: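 CellTiter-Glo luminescence after 48 h compound exposure at 37C gives percent activity, with DMSO as 100% and 9.2 uM bortezomib final as 0%. Cells: 500 log-phase HBL1 per well, RPMI plus 5% FBS.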

[20] = Cell Proliferation Assay against the TMD8 Cell Line (Caspase readout at 16 hrs) (AID 651712);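 further: 0% = DMSO and 100% = 9.2 µM bortezomib caspase activation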
Procedure, shortened: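 Caspase-Glo luminescence measured apoptosis after a 16 h, 37 C compound exposure of TMD8 cells (500 cells/well, 5% FBS RPMI). DMSO set 0% and bortezomib at 9.2 uM final set 100% activity.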

Sequence of Retinoic acid receptor RXR-alpha (Homo sapiens) (P19793 whole entry, looked up): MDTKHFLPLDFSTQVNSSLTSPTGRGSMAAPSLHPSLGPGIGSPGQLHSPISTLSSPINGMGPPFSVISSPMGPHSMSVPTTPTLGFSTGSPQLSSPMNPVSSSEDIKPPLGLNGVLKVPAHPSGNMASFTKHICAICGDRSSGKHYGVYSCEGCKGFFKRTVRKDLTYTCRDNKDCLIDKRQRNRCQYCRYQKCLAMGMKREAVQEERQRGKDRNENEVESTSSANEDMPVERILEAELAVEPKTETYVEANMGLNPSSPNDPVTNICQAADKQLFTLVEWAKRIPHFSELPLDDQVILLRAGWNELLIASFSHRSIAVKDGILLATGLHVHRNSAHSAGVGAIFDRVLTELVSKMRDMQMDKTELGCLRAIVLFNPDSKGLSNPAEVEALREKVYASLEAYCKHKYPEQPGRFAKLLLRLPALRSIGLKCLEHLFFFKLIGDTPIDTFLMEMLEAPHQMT
Sequence of Voltage-gated inwardly rectifying potassium channel KCNH2 (Homo sapiens) (Q12809 whole entry, looked up): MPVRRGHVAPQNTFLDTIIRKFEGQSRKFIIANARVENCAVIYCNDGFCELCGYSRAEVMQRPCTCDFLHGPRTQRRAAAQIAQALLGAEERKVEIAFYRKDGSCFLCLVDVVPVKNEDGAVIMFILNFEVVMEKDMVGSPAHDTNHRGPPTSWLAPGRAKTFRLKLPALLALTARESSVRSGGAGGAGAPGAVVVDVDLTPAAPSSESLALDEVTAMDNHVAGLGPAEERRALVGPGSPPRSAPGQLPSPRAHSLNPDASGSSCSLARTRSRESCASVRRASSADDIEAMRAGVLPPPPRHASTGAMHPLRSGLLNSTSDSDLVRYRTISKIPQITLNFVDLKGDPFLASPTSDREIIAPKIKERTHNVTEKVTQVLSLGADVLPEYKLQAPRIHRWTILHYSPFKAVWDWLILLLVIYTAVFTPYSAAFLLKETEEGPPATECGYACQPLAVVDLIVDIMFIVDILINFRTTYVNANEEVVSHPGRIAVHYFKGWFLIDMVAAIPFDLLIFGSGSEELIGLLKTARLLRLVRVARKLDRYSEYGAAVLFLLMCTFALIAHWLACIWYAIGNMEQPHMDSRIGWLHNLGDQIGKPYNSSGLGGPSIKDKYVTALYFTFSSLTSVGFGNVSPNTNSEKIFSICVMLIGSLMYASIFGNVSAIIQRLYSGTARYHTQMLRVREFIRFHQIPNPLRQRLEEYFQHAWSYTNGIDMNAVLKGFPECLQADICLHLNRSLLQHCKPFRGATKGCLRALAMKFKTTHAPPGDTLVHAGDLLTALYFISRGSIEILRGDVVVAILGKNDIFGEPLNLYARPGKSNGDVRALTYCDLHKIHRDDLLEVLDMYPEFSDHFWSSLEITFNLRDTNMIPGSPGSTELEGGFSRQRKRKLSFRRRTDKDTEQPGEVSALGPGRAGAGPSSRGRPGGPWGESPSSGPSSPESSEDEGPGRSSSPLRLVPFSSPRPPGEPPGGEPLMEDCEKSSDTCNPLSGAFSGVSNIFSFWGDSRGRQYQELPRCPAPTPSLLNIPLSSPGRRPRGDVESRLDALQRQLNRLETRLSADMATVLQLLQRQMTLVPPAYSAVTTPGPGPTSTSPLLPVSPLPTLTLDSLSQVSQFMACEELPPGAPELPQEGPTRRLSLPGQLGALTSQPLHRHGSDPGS
Sequence of Luciferin 4-monooxygenase (Photinus pyralis) (P08659 whole entry, looked up): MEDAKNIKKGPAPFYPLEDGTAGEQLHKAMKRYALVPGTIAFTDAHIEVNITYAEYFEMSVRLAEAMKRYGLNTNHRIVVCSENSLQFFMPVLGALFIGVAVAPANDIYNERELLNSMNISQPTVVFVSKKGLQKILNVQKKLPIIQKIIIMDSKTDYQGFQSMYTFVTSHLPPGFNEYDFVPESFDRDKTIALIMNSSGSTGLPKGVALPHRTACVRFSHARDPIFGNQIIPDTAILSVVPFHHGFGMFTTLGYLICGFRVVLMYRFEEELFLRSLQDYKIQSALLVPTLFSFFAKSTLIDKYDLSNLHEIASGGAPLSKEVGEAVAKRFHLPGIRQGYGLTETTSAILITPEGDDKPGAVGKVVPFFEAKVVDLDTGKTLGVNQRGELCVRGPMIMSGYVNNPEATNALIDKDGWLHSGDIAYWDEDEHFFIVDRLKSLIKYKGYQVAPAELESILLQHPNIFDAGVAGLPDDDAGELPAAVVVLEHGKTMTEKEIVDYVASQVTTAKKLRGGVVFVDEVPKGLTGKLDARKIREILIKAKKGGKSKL
Sequence of Thyroid hormone receptor beta (Homo sapiens) (P10828 whole entry, looked up): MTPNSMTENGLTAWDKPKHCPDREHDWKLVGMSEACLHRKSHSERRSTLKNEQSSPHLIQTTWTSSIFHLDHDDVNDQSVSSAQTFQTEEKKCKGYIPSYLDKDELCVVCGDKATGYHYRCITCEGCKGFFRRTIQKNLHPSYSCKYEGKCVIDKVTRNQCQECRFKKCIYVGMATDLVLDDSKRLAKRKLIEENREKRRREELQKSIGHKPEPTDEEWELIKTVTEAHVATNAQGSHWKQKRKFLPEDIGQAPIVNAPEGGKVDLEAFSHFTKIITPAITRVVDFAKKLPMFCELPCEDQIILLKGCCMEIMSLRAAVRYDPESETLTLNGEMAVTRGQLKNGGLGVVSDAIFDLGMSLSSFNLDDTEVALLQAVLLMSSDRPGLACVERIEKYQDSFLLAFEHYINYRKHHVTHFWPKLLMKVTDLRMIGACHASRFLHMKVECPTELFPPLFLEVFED
Sequence of Glucagon-like peptide 1 receptor (Homo sapiens) (P43220 whole entry, looked up): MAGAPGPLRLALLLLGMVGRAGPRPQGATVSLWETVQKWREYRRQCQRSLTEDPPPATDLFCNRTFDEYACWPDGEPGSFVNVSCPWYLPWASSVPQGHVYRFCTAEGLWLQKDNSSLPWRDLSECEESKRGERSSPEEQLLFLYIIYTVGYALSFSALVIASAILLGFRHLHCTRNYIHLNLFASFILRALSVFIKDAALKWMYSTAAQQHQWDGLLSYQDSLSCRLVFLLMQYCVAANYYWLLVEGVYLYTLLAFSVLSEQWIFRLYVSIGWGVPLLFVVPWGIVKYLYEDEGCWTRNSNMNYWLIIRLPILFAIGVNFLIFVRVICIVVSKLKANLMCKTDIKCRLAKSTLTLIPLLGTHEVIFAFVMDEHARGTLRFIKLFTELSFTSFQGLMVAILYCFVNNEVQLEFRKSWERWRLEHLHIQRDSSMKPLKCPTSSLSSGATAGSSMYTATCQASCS
Sequence of Glutaminase kidney isoform, mitochondrial (Homo sapiens) (O94925 whole entry, looked up, canonical isoform): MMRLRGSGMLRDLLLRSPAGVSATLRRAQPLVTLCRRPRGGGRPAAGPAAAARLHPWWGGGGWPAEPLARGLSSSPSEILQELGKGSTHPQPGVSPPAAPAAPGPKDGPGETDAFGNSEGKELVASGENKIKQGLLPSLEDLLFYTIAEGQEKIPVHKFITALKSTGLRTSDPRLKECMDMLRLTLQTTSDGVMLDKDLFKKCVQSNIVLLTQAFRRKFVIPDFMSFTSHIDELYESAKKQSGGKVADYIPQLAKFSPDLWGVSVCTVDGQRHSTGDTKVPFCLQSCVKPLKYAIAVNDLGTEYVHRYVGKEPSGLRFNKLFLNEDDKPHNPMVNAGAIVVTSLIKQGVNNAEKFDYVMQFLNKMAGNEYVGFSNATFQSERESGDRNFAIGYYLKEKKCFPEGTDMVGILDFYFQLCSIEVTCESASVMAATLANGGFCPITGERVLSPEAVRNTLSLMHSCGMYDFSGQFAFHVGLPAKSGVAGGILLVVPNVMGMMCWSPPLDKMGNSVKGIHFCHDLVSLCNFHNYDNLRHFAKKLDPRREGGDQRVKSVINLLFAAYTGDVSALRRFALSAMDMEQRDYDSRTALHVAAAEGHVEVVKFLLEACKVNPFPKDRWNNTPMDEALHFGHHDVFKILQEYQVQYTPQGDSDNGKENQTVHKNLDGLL

Cc1cccc(CN2CCN(C(c3ccccc3)c3ccc(Cl)cc3)CC2)c1 (centres undefined)
active: Potency [1] 1.26 µM

CS(=O)(=O)OCCCCOS(C)(=O)=O
2.17% and -2.42%: max response [3]
inactive: outcome [2] | max response [4] 8.02% and 2.56% | Potency [1] | Potency [5] | Potency [6] | Potency [7] | Potency [8]

CN(C)c1ccc(O)c2c1C[C@H]1C[C@H]3[C@H](N(C)C)C(=O)C(C(N)=O)=C(O)[C@@]3(O)C(=O)C1=C2O
inactive: Potency [1] | Potency [5]

O=C(NCCO[N+](=O)[O-])c1cccnc1
inactive: Potency [1] | Potency [5] | Potency [6]

Cc1cc(C2CCCCC2)n(O)c(=O)c1
inactive: Potency [1] | Potency [5] | Potency [6]
active: Potency [7] 1.55 µM

Clc1ccc(C(Cn2ccnc2)OCc2c(Cl)cccc2Cl)c(Cl)c1 (centres undefined)
active: Potency [1] 7.94 µM

COc1cc(OC)c(C(=O)CCCN2CCCC2)c(OC)c1
inactive: outcome [2] | outcome [9] | max response [4] -23.6% | Potency [1] | Potency [5] | Potency [6] | Potency [7]
-15.1%: max response [3]

CC(=O)N1CCN(c2ccc(OC[C@H]3CO[C@](Cn4ccnc4)(c4ccc(Cl)cc4Cl)O3)cc2)CC1
inactive: outcome [9] | Potency [10] | Potency [11] | outcome [12] | outcome [13]

Clc1ccc(C(Cn2ccnc2)OCc2ccsc2Cl)c(Cl)c1 (centres undefined)
active: Potency [1] 10 µM
inactive: Potency [5]

CC(C)CC(=O)N[C@H](C(=O)N[C@H](C(=O)N[C@@H](CC(C)C)[C@@H](O)CC(=O)N[C@@H](C)C(=O)N[C@@H](CC(C)C)[C@@H](O)CC(=O)O)C(C)C)C(C)C (Isovaleryl-VV[Sta]A[Sta]-OH)
inactive: Potency [1]

Cc1cc(O)c2c(c1)C(=O)c1cc(O)cc(O)c1C2=O
1.07%: max response [3]
inactive: outcome [9] | max response [4] -11.8% | activity change % (negative = inhibition) [14] -22% | outcome [12] | outcome [13]

CCCc1cc(=O)[nH]c(=S)[nH]1
2.58% and 1.92%: max response [3]
inactive: outcome [2] | outcome [9] | max response [4] 3.88% and 3.79% | activity change % (negative = inhibition) [14] 8.46% | Potency [1] | Potency [5] | Potency [6] | Potency [7]

O=C(CS(=O)Cc1ccco1)NCC=CCOc1cc(CN2CCCCC2)ccn1 (centres undefined)
inactive: Potency [1] | Potency [5] | Potency [6] | Potency [7]

Cc1cc2cc3c(C)cc(=O)oc3c(C)c2o1
inactive: Potency [1] | Potency [5] | Potency [6] | Potency [7] | Potency [8]

O=P(O)(O)C(O)(Cn1ccnc1)P(=O)(O)O
inactive: Potency [1] | Potency [5] | Potency [6] | Potency [7] | Potency [8]

Cc1cc2c(s1)Nc1ccccc1N=C2N1CCN(C)CC1
inactive: Potency [1] | Potency [5] | Potency [6] | Potency [7]

CCN(CCO)CCCC(C)Nc1ccnc2cc(Cl)ccc12 (centres undefined)
inactive: Potency [1] | Potency [5] | Potency [6] | Potency [7] | Potency [8] | Potency [15] | outcome [16] | Potency [17] | Potency [20]
121%: viability, percent of control [19]
114%: viability (% of control) [18]

O=C(OC1C[C@H]2CC[C@@H](C1)[N+]21CCCC1)C(O)(c1ccccc1)c1ccccc1 (some centres undefined)
inactive: Potency [1] | Potency [5] | Potency [6] | Potency [7] | Potency [8]

N=C(N)c1ccc2cc(OC(=O)c3ccc(N=C(N)N)cc3)ccc2c1
inactive: Potency [1] | Potency [5] | Potency [6] | Potency [7]

Cc1cc(=O)oc2cc(O)ccc12
inactive: Potency [1] | Potency [5] | Potency [6] | Potency [7]

O=C(O)c1cccc(-c2noc(-c3ccccc3F)n2)c1
active: Potency [5] 0.0072 µM
inactive: Potency [1] | Potency [6] | Potency [7]

CNC[C@@H](O)[C@@H](O)[C@H](O)[C@H](O)CO
inactive: Potency [1] | Potency [5] | Potency [6] | Potency [7] | Potency [8]

CC(C)(S)[C@@H](N)C(=O)O
inactive: Potency [1] | Potency [5] | Potency [6] | Potency [7] | Potency [8]

CCN(CC)CCOc1ccc(Cc2ccccc2)cc1
inactive: Potency [5] | Potency [6] | Potency [7]
active: Potency [1] 5.01 µM

CC(S)C(=O)NCC(=O)O (centres undefined)
inactive: Potency [1] | Potency [5] | Potency [6] | Potency [7]

C[C@]12CCC(=O)C=C1CC[C@@H]1[C@H]2[C@@H](O)C[C@@]2(C)[C@H]1CC[C@]2(O)C(=O)CO
inactive: Potency [1] | Potency [5] | Potency [6] | Potency [7] | Potency [8]

O=C(NC(Cc1cc(=O)[nH]c2ccccc12)C(=O)O)c1ccc(Cl)cc1 (centres undefined)
inactive: Potency [1] | Potency [5] | Potency [6] | Potency [7]

CC1=C(C)C(=O)C(C(CCCCCC(=O)O)c2ccccc2)=C(C)C1=O (centres undefined)
inactive: Potency [1] | Potency [5] | Potency [6] | Potency [7] | Potency [8]

CCOC(=O)c1c(C)n(C)c2ccc(O)cc12
inactive: Potency [1] | Potency [5] | Potency [6] | Potency [7] | Potency [8]

CCCOc1ccc2nc(NC(=O)OC)[nH]c2c1
inactive: Potency [1] | Potency [5] | Potency [6] | Potency [7]

CCCCCCCCOc1ccccc1C(=O)Nc1ccc(C(=O)OCC[N+](C)(CC)CC)cc1
inactive: Potency [1] | Potency [5] | Potency [6] | Potency [7] | Potency [8]

C[C@H](Cn1cnc2c(N)ncnc21)OCP(=O)(O)O
inactive: Potency [1] | Potency [5] | Potency [6] | Potency [7] | Potency [8]
